We go through 15 compounds from PubChem BioAssay (NCATS).

One assay deals with JCK. Description: qHTS profiling for inhibitors of Plasmodium falciparum proliferation (AID 504749). Further: potency means the concentration at half of the fitted maximal effect. Conditions: P. falciparum in erythrocytes, SYBR Green DNA, 72 h; series mostly up to 28.7 µM. Put shortly: (§1)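 Quantitative HTS: compounds pinned into medium, infected erythrocytes added (0.3% parasitemia, 2.5% hematocrit), 72 h culture at 37 C under 5% CO2. Saponin/Triton lysis with SYBR Green I, overnight RT, then fluorescence read.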
(In general: In qHTS, concentration-response curves come from the screen itself.)

The next assay concerns N140. The assay is described as above. Conditions: P. falciparum in erythrocytes, SYBR Green DNA, 72 h; series mostly up to 28.7 µM. Put shortly: as §1
The next assay concerns P93_24. The assay is described as above. Conditions: P. falciparum in erythrocytes, SYBR Green DNA, 72 h; series mostly up to 28.7 µM. Put shortly: as §1
The test system of another assay is P94_40. The description is as above. Conditions: P. falciparum in erythrocytes, SYBR Green DNA, 72 h; series mostly up to 28.7 µM. The procedure, abridged:
as §1

Another assay concerns PAD. Described as above. Conditions: P. falciparum in erythrocytes, SYBR Green DNA, 72 h; series mostly up to 28.7 µM. Put shortly:
as §1

A further assay relates to PC15. Described as above. Conditions: P. falciparum in erythrocytes, SYBR Green DNA, 72 h; series mostly up to 28.7 µM. The procedure, abridged:
as §1

In the next assay the test system is PC49. The description is as above. Conditions: P. falciparum in erythrocytes, SYBR Green DNA, 72 h; series mostly up to 28.7 µM. The procedure, abridged: as §1
The next assay relates to SC27B. The assay is described as above. Conditions: P. falciparum in erythrocytes, SYBR Green DNA, 72 h; series mostly up to 28.7 µM. Put shortly: as §1
The test system of a further assay is TAB109. Described as above. Conditions: P. falciparum in erythrocytes, SYBR Green DNA, 72 h; series mostly up to 28.7 µM. Put shortly: as §1
In the next assay the test system is TAB113. The assay is described as above. Conditions: P. falciparum in erythrocytes, SYBR Green DNA, 72 h; series mostly up to 28.7 µM. Put shortly: as §1
Another assay relates to TAB165. The description is as above. Conditions: P. falciparum in erythrocytes, SYBR Green DNA, 72 h; series mostly up to 28.7 µM. Put shortly:
as §1

The next assay relates to KB-3-1. Put plainly: Cytotoxic Profiling of Annotated Libraries Using Quantitative High-Throughput Screening (AID 1296008). Further: on the % scale 0 is the no-effect control and ±100 the full control effect. Conditions: Five cell lines viability, CellTiter-Glo ATP luminescence, 48-72 h; max response: stronger effect = lower value. Put shortly:
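Compounds were pin-transferred onto cells and incubated 48 or 72 hr at 37 degree Celsius, 95% humidity. CellTiter-Glo was added, plates sat 10 min at room temperature, then ATP-coupled luminescence was imaged as the viability read-out.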
Background: Cellular ATP, detected with luciferase, serves as a proxy for viable cell number.

Another assay has as its system PC26. Description: qHTS profiling for inhibitors of Plasmodium falciparum proliferation (AID 504749). Further: potency means the concentration at half of the fitted maximal effect. Conditions: P. falciparum in erythrocytes, SYBR Green DNA, 72 h; series mostly up to 28.7 µM. Put shortly: as §1
Another assay relates to W2. The description is as above. Conditions: P. falciparum in erythrocytes, SYBR Green DNA, 72 h; series mostly up to 28.7 µM. Put shortly:
as §1

The test system of the next assay is ICS. The description is as above. Conditions: P. falciparum in erythrocytes, SYBR Green DNA, 72 h; series mostly up to 28.7 µM. The procedure, abridged:
as §1

Molecules are shown by their SMILES. Results filed as inconclusive are left out. A number with no mark means an inactive call. Calls of active or inactive are those of the source. The call rests on the fitted dose curve; in most records, active means well fitted inhibition curve with a large enough effect; inconclusive means small, poorly fitted or top-dose-only effect; inactive means flat fitted curve, though single readings scatter.
Further: nearly all actives have a fitted effect of over 60% in size.

As to `C#C[C@]1(O)CC[C@@H]2[C@H]3CCC4=CC(=O)CC[C@H]4[C@H]3C(=C)C[C@@]21CC`, the Potency entry with JCK, in the assay on N140, in the assay on P93_24, in the assay with P94_40, in the assay on PAD and in the assay on PC15 was “inactive” in each case. In addition, the Potency entry in the assay with PC49, in the assay with SC27B, in the assay on TAB109, in the assay with TAB113 and in the assay with TAB165 was “inactive” throughout. Besides, the max response in the assay with KB-3-1 is 1.8%.
Turning to `CS(=O)(=O)c1ccc([C@@H](O)[C@@H](COC(=O)CN)NC(=O)C(Cl)Cl)cc1`, the Potency result in the assay with JCK, in the assay on N140, in the assay with PAD, in the assay on PC15, in the assay with PC26 and with PC49 was “inactive” throughout. For the same compound, the Potency result in the assay with SC27B and in the assay with TAB113 was “inactive” throughout. Moreover, in the assay with TAB109, the Potency was 8.91 µM (active). Also, the max response in the assay on KB-3-1 was -15.1%.
As for `CSc1nc2cc(Oc3cccc(Cl)c3Cl)c(Cl)cc2[nH]1`, the Potency was 8.91 µM (active) in the assay with N140; 10 µM (active) in the assay on P93_24; 10 µM (active) in the assay with P94_40; 8.91 µM (active) in the assay on PC15; 5.36 µM (active) in the assay with PC26; 12.6 µM (active) in the assay on PC49. For the same compound, the Potency in the assay on SC27B was 12.6 µM (active); in the assay with TAB109, 7.94 µM (active); with TAB113, 8.91 µM (active); in the assay with TAB165, 7.94 µM (active); in the assay on W2, 6.75 µM (active). Moreover, the max response with KB-3-1 is -1.84%.
Regarding `N#Cc1ccc2c(c1)N(CCCN1CCC(O)CC1)c1ccccc1S2`, the Potency result with JCK and in the assay with PC49 was “inactive” throughout. For the same compound, the Potency in the assay on N140 is 12.6 µM (active); in the assay with W2, 4.26 µM (active). Besides, the max response with KB-3-1 was 1.4%.
Take `NC(N)=NCC1COc2ccccc2O1` (centres undefined): the Potency result in the assay on JCK, in the assay on N140, in the assay with P94_40, with PAD, in the assay with PC15 and with PC26 was “inactive” in each case. The Potency entry in the assay with PC49, with SC27B, in the assay with TAB109, with TAB113 and with TAB165 was “inactive” throughout. The max response with KB-3-1 is -6.36%.
`C[C@]12CCC(=O)C[C@@H]1CC[C@@H]1[C@@H]2CC[C@]2(C)C=CC[C@@H]12`: the Potency result with JCK, in the assay with P93_24, in the assay on P94_40, in the assay on PAD, in the assay with PC15 and in the assay with PC26 was “inactive” in each case. Moreover, the Potency result in the assay with PC49, with SC27B, in the assay with TAB109, with TAB113 and in the assay on TAB165 was “inactive” each time. Besides, the max response with KB-3-1 was -14.2%.
On to `CC(C)O`, for which the Potency entry in the assay with ICS, in the assay on JCK, in the assay on N140, with P93_24, with P94_40 and in the assay on PAD was “inactive” each time. For the same compound, the Potency result with PC15, in the assay on PC26, with PC49, in the assay on SC27B, in the assay on TAB109 and in the assay on TAB113 was “inactive” each time. In addition, the Potency entry with TAB165 and with W2 was “inactive” each time.
Turning to `CO[C@H]1C[C@@H]2CC[C@@H](C)[C@@](O)(O2)C(=O)C(=O)N2CCCC[C@H]2C(=O)O[C@H]([C@H](C)C[C@@H]2CC[C@@H](OC(=O)C(C)(CO)CO)[C@H](OC)C2)CC(=O)[C@H](C)/C=C(\C)[C@@H](O)[C@@H](OC)C(=O)[C@H](C)C[C@H](C)/C=C/C=C/C=C/1C`, the Potency result in the assay with ICS, in the assay with JCK, with N140, in the assay on P93_24, in the assay on P94_40 and with PAD was “inactive” each time. Moreover, the Potency result with PC15, with PC26, in the assay with PC49, with SC27B, with TAB109 and with TAB113 was “inactive” each time. The Potency entry in the assay with TAB165 and with W2 was “inactive” each time.
Take `O=C(O)CCC(=O)c1ccc(-c2ccccc2)cc1`: the Potency result in the assay on ICS, with JCK, in the assay on N140, in the assay with P93_24, with P94_40 and in the assay with PAD was “inactive” throughout. Moreover, the Potency entry in the assay on PC15, in the assay with PC26, in the assay with PC49, with SC27B, in the assay on TAB109 and in the assay with TAB113 was “inactive” each time. For the same compound, the Potency entry with TAB165 and in the assay on W2 was “inactive” throughout.
As to `C=CC[N+]1([C@H]2C[C@H]3[C@@H]4CC[C@H]5C[C@H](O)[C@@H](N6CCOCC6)C[C@]5(C)[C@H]4CC[C@]3(C)[C@H]2OC(C)=O)CCCC1`, the Potency entry with JCK, in the assay on PC15 and with PC49 was “inactive” each time. In addition, the results for the Potency in the assay with P94_40, in the assay with TAB109 and in the assay on W2 were 8.91 µM (active), 6.31 µM (active) and 5.36 µM (active), respectively. Moreover, the max response in the assay with KB-3-1 is 7.82%.
As for `CCSc1ccc2c(c1)N(CCCN1CCN(C)CC1)c1ccccc1S2`, the Potency entry in the assay with JCK, in the assay on N140, in the assay with P93_24, with P94_40, in the assay with PAD and in the assay on PC15 was “inactive” in each case. The Potency entry in the assay with PC26, in the assay with PC49, with TAB109 and with TAB165 was “inactive” in each case. The max response with KB-3-1 is -2.13%.
For the compound `C[C@@](Cc1ccc(O)c(O)c1)(NN)C(=O)O`, the Potency entry with JCK, with N140, in the assay with P93_24, with PAD, in the assay on PC15 and in the assay with PC26 was “inactive” each time. For the same compound, the Potency result with PC49, in the assay on SC27B, with TAB109, in the assay on TAB113, in the assay with TAB165 and with W2 was “inactive” throughout. The max response in the assay on KB-3-1 is 2.59%.
Regarding `CCOc1cc(-c2nccc3cc(OC)c(OC)cc23)cc(OCC)c1OCC`, the Potency result in the assay with TAB109 is “inactive”. Moreover, the Potency in the assay on W2 was 15.1 µM (active). Further, the max response with KB-3-1 was -26.3%.
Consider `CC[C@H]1OC(=O)[C@H](C)[C@@H](O[C@H]2C[C@@](C)(OC)[C@@H](O)[C@H](C)O2)[C@H](C)[C@@H](O[C@@H]2O[C@H](C)C[C@H](N(C)C)[C@H]2O)[C@](C)(O)C[C@@H](C)CN(C)[C@H](C)[C@@H](O)[C@]1(C)O`, for which the Potency entry in the assay on JCK, in the assay with PC26 and with PC49 was “inactive” throughout. Besides, the Potency with N140 is 8.91 µM (active); in the assay with P94_40 it was 2.51 µM (active); in the assay on TAB109, 1 µM (active); with TAB113 it was 12.6 µM (active); in the assay with TAB165, 7.94 µM (active); in the assay with W2, 0.426 µM (active). The max response in the assay with KB-3-1 is -8.69%.
As for `O=C(O[C@H]1CN2CCC1CC2)N1CCc2ccccc2[C@@H]1c1ccccc1`, the Potency result in the assay on JCK, in the assay with N140, with P94_40, with PAD, with PC49 and in the assay on SC27B was “inactive” throughout. The Potency result with TAB109 and with TAB113 was “inactive” throughout. Besides, in the assay on W2, the Potency was 1.69 µM (active). Moreover, the max response with KB-3-1 is 8.58%.
